Assay outcomes as filed in PubChem BioAssay.
An excerpt weighted towards active compounds, which were near 4.6% of everything screened.
TRHR agonist – TRH receptor (human) agonism | activation, % at 2 µM | TRHR cells, calcium flux fluo-8, FDSS agonist mode | P34981 | 0.18% of 360,000 active
Target sequence (P34981 whole entry, looked up): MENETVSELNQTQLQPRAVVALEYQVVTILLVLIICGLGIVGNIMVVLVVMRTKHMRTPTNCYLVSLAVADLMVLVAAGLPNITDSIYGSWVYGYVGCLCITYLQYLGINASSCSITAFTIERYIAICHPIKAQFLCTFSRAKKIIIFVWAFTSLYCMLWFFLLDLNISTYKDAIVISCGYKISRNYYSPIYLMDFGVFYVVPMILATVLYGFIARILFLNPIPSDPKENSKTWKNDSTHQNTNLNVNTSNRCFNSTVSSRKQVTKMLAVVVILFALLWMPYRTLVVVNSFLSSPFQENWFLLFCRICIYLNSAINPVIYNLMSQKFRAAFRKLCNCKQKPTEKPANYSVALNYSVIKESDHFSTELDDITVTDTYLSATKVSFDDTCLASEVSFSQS
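Fluo-8-loaded TRHR cells; 10 s baseline, compound added, kinetic Ca2+ fluorescence read 1/s, agonist mode.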
D1 PAM – enhances dopamine response at the human D1 receptor. P21728. HEK293 TREx D1 cells, calcium flux, dopamine EC20 potentiation. potentiation, % at 10 µM. 0.036% of 360,000 active. AID 504651; in the data active = potentiation above about 30%
TRHR PAM – allosterically enhances the human TRH receptor. P34981. TRHR cells, fluo-8 calcium fluorescence, EC20 TRH enhancement. enhancement, % at 2 µM. 0.66% of 360,000 active. AID 493056; in the data active = enhancement above about 30%
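Enhancer read-out: after compound pinning and an initial kinetic agonist-mode read, an EC20 of TRH (10 nM final) was injected and fluo-8 calcium signal (Ex 480/Em 530) followed at 1 s/cycle for 100 cycles in TRHR-expressing cells.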
D1 agonist – human D1 receptor agonism; P21728; HEK293 T-REx D1 cells, calcium flux, agonist mode; activation, % at 2 µM; 1% of 360,000 active
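Tetracycline-induced HEK293 TREx D1 cells, force-coupled to calcium signalling, were dye-loaded with a no-wash calcium kit. Compound was pin-added after a 10 s baseline. Fluorescence was read kinetically at 1 cycle/s for 180 s, with calcium rises flagged as agonism.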
D1 antag – antagonists of human D1 dopamine receptor; P21728; HEK293 TREx D1 cells, calcium flux, dopamine EC80; stronger effect = lower value; activity change, negative = inhibition, % at 10 µM; 3.2% of 360,000 active; AID 504652; in the data active = activity change below about -30%
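HEK293 T-REx cells expressing inducible, force-coupled D1 receptor; no-wash Ca dye, 30–90 min RT. Cmpd → 180 s read at 1 Hz → EC80 DA → 180 s read.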
Of the large screens only hits and unclear results are named; the others gave an inactive call. Cut-off read from the data, not from the text of the source, unless noted: active = activation above about 30%; inactive = the rest.

O=C(COC(=O)CCc1nc2ccccc2c(=O)[nH]1)Nc1ccccc1Cl	D1 antag -41
Cc1nn(Cc2ccccc2Cl)c(C)c1NC(=O)/C=C/c1cnn(C)c1	none
CCCn1c(SCC(=O)Nc2cc(Cl)ccc2OC)nc(O)cc1=O	none
NC(=O)C1=C[C@H](c2csc3ccccc23)C[C@H](OCCCCO)O1	none
CC(C)(C)N(Cc1ccccc1)C(=O)CN1C(=O)NC2(CCCCCC2)C1=O	D1 antag -75 (no result: D1 PAM)
COc1ccc(CCN(C)CC(O)COC(c2ccc(F)cc2)c2ccc(F)cc2)cc1OC (stereo not given)	D1 agonist 33
Cc1ccc(NC(=O)CN(C)C(=O)CCOc2cccc(C)c2)cc1	none
CC(=O)c1sc(NC(=O)c2ccc(F)c(S(=O)(=O)N3CCOCC3)c2)nc1C	none (no result: D1 PAM)
O=c1[nH]c(=O)n(Cc2ccco2)c2c1C(C(F)(F)F)(C(F)(F)F)N=C(c1ccc(F)cc1)N2	D1 agonist 37 (no result: D1 antag)
Fc1ccccc1SCc1nnc(-c2ccccc2Br)o1	D1 antag -66
Cc1ccc2nc(SCC(=O)Nc3c(C)n(C)n(-c4ccccc4)c3=O)[nH]c2c1	none
Cc1ccc(COc2ccc(-c3nnco3)cc2)cc1	none
COc1ccc2cc(C(C)C(=O)OC(C)C)ccc2c1 (stereo not given)	D1 antag -37.5
Cc1cc(C)nc(/N=C(\N)Nc2ccc([N+](=O)[O-])cc2)n1	none
CC(NC(=O)c1cc(COc2cccc(C(F)(F)F)c2)on1)c1nccs1 (stereo not given)	none
COc1ccc(CCNC(=O)Cn2c(=O)n(-c3ccc(F)cc3F)c(=O)c3sccc32)cc1OC	D1 antag -36
Cc1ccc(NC(=O)c2cccs2)cc1NC(=O)c1ccccc1Cl	none
O=C(COC(=O)COc1ccccc1[N+](=O)[O-])Nc1ccccc1Br	D1 antag -43.2
CCN(CCO)Cc1csc2cc(C)ccc12	none
Cc1nc(-c2ccccc2)sc1-c1ccc(SCC(=O)Nc2ccccc2)nn1	none
O=C1CCc2cc(S(=O)(=O)N3CCN(c4ccc(F)cc4)CC3)cc3c2N1CC3	none
CN1CCc2c(sc(NC(=O)c3ccco3)c2C(N)=O)C1	none
O=C(Cc1ccccc1)N/N=C/c1cccs1	none
CNC(=S)N/N=C1\C(=O)c2cccc3cccc1c23	D1 antag -46
CC(C)CSC1=NSC2=NC(=O)/C(=C\c3coc4ccccc4c3=O)C(=N)N12	TRHR agonist 51, D1 agonist 240
COc1cc(OC)c(-c2nc3cnccc3n2C)cc1OC	none
CCOc1ccc(CC(=O)NC2CC(=O)N(c3ccc(C)c(C)c3)C2)cc1 (stereo not given)	none (no result: D1 antag)
CC1CCCCC1N(C)C1CCN(C(=O)CNC(=O)/C=C/c2cccc(Cl)c2)CC1 (stereo not given)	D1 antag -31
CC(C)[C@H](NC(=O)c1ccccc1Br)C(=O)OCc1nc2ccsc2c(=O)[nH]1	D1 antag -30.2
CCCCCCn1c(N2CCN(c3ccccc3)CC2)nc2c1c(=O)n(C)c(=O)n2C	none
CCc1ccc(CNc2ccc3c(c2)ncn3C)cc1	TRHR PAM 31
COc1ccc(C(=O)N(C)CC2CCN(CCc3cccc(C(F)(F)F)c3)CC2)cc1C	D1 antag -49
COc1ccc(NC(=O)OCC(C)C)cc1OC	none
CC1CCc2cc(F)cc3c(O)c(C(=O)NCC4CCCO4)c(=O)n1c23 (stereo not given)	D1 antag -77
Fc1ccccc1Nc1c2c(nc3ccccc13)CCC2	D1 antag -34
CC(OC(=O)C1CCN(c2ccc(C(F)(F)F)cn2)CC1)C(=O)c1ccccc1 (stereo not given)	D1 antag -32
COC(=O)c1ccc(CN2C(=O)NC3(CCCCC3)C2=O)cc1	none
CCOC(=O)c1cnc2ccccc2c1Nc1cccc(OC)c1	D1 antag -35
COc1cc(/C=C/C(=O)O)cc(S(=O)(=O)NC2CC2)c1OC	none
CN(c1ccccc1)S(=O)(=O)c1cccc(NC(=O)CCNC(=O)c2ccccc2)c1	D1 antag -43
CCc1ccc(-c2ccc3nnc(SC)n3n2)cc1	none
Cc1nc2ccc(S(=O)(=O)N(C)CC(=O)Nc3ccc(Br)c(C)c3)cc2s1	D1 antag -40
Cc1ccc(CNc2ccc3c(c2)ncn3C)cc1	none
COc1ccc(NC(=O)C2Cc3ccccc3CN2S(=O)(=O)c2ccccc2)cc1OC (stereo not given)	D1 antag -59
